Reference: PubChem BioAssay AID652104 (National Center for Advancing Translational Sciences (NCATS), 2013)
Screen size: about 410,000 compounds; about 7,200 (1.8%) were called active. About 7% were inconclusive and are not listed. Only a selection was taken, and actives are over-represented in it overall. Values without a mark were called inactive. Calls follow the shape of the dose curve; as a rule, active = well fitted activation curve with a large enough effect; inconclusive = small, poorly fitted or top-dose-only effect, or another doubt; inactive = no such curve, though single readings can be large or run the other way.

Experiment: qHTS of TDP-43 Inhibitors; also: nearly all actives have a fitted effect of over 50% in size; as to growth rescue (activation): % of control where 0% means no effect
Conditions: TDP-43 expressing yeast growth rescue, BacTiter-Glo, 24 h; series mostly up to 46.1 µM; growth rescue (activation): at the top concentration
Text: The goal of this project is to identify new chemical probes capable of reversing the toxicity associated with TDP-43 which is associated with frontotemporal lobar degeneration and amyotrophic lateral sclerosis. These compounds will provide a complementary approach to deciphering the tangled mechanisms of toxicity and protection that we have uncovered through genome-wide genetic screens and are beginning to uncover in a large-scale proteomics analysis with mass spectroscopy.
To this end, a miniaturized assay was developed to be screened against the Molecular Libraries Small Molecule Repository (MLSMR) to discover TDP-43 inhibitors. Please note that in the set-up this yeast-based assay compounds that inhibit as TDP-43, have a read-out as activators.
NIH Chemical Genomics Center [NCGC]
NIH Molecular Libraries Probe Centers Network [MLPCN]
Assay Submitter (PI): Susan Lindquist, Whitehead Institute/MIT
Dispense 2.5 microL yeast galactose medium per 1536-well plate, pin compound, dispense 2.5 microL TDP-43 expressing yeast in galactose medium at OD600=0.02 (pregrown in raffinose medium to mid-log phase) per well, incubate for 24 hr at 30 deg C, and cell growth will be measured using 5 microL of Bactiter/Glo reagent to entire plate and read using Luminescence Protocol in ViewLux.
Potency is read from the fitted curve at half-maximal effect.

Row | SMILES | growth rescue (activation) | Potency
1 | CCOC(=O)c1c(-c2ccccc2)oc2ccc(OC(=O)N(C)C)cc12 | 7.35% | –
2 | O=c1c2ccccc2nc(CBr)n1-c1ccc(Cl)cc1 | -19.6% | –
3 | Cc1ccc(-n2c(C)cc(/C=C3\C(=O)NC(=O)N(C)C3=O)c2C)cc1C | 15.2% | –
4 | Oc1cc2c(cc1CN1CCN(c3ccccc3)CC1)OCO2 | -5.52% | –
5 | Cc1ccc([C@H]2C[C@H](O)[C@@H](n3cc(COC(=O)c4ccccc4)nn3)CN2CC2CCCCC2)cc1 | 0% | –
6 | COC(=O)C1=C(c2ccc(F)cc2F)C[C@@H]2CC[C@H]1N2C(=O)NC1CC1 | 13.1% | –
7 | CCOc1ccc(S(=O)(=O)NCc2ccc3c(c2)OCO3)cc1C | – | 12.6 µM (active)
8 | CNCC[C@H](Oc1ccc(C(F)(F)F)cc1)c1ccccc1 | 13.1% | –
9 | Cn1c(C(=O)N2CCC(C(=O)N3CCC4(CC3)OCCO4)CC2)cc2sccc21 | -14.1% | –
10 | Cc1cccc(Cn2cccc(C(=O)Nc3ccc4c(c3)OCCO4)c2=O)c1 | 17% | –
11 | COC(=O)C1=C(c2ccc(F)cc2OCc2ccccc2)C[C@@H]2CC[C@H]1N2C(=O)NCc1ccc2[nH]ccc2c1 | 4.65% | –
12 | Cc1cc(N2C(=O)C3CCCN3C2c2ccc(Cl)c(Cl)c2)no1 (stereo not given) | 16.4% | –
13 | CCOC(=O)[C@]12Cc3cc(OC)ccc3[C@H]1N(C(C)C)C(=O)c1ccccc12 | -64.3% | –
14 | CC(C)Oc1ccc(NC(=O)c2cc3ccccc3o2)cc1 | -11.1% | –
15 | Cc1ccnc(-n2c(C)cc(/C=C3\C(=O)NC(=S)N(C)C3=O)c2C)c1 | – | 35.5 µM (active)
16 | O=c1[nH]c2ccccc2n1C1CCN(C(c2ccccc2)c2nnnn2Cc2ccccc2)CC1 (stereo not given) | 0% | –
17 | CC(C)N(CC#CCC1(O)c2ccccc2-c2ccccc21)C(C)C | -17.2% | –
18 | CCOC(=O)C1CN(C)CCC1=O (stereo not given) | 5.32% | –
19 | c1cc2c(cc1[C@H]1OC[C@H]3[C@@H]1CO[C@@H]3c1ccc3c(c1)OCO3)OCO2 | – | 11.2 µM (active)
20 | c1cc2c(c(NC3=NCCCS3)c1)CCCC2 | 5.1% | –
21 | O=c1[nH]c2ccccc2n1C1CCN(C(c2ccnc3ccccc23)c2nnnn2Cc2ccccc2)CC1 (stereo not given) | 10.3% | –
22 | COC(=O)C1=C(c2ccc(F)cc2OCc2ccccc2)C[C@@H]2CC[C@H]1N2C(=O)NCc1ccc(OC)c(OC)c1 | 19.4% | –
23 | N#Cc1ccc(Cn2cc(C(=O)c3ccco3)c3ccccc32)cc1 | – | 17.8 µM (active)
24 | COC(=O)C1=C(c2ccccc2OCc2ccccc2)C[C@@H]2CC[C@H]1N2C(=O)NCc1ccc(OC)cc1 | – | 35.5 µM (active)
25 | Nc1ccc(Cc2ccc(N)c(Cl)c2)cc1Cl | – | 12.6 µM (active)
26 | COc1ccc(CNCCc2ccc3c(c2)OCO3)c(OC)c1OC | 0.202% | –
27 | c1ccc(-c2nnc(SCc3nc4ccccc4[nH]3)o2)cc1 | – | 12.6 µM (active)
28 | c1cc2c(cc1CCNC1CCCCCC1)OCO2 | 3.13% | –

Row | SMILES | growth rescue (activation) | Potency
29 | CC12CCC3C(CCC4CC(=O)CCC43C)C1CC(=NO)C2=O (stereo not given) | – | 15.8 µM (active)
30 | Cc1ccc(-c2nc3ccccc3c(=O)n2-c2ccc(Br)cn2)cc1 | 3.11% | –
31 | Cc1cc(=O)oc2c(C)c(OCC(=O)N3CCN(Cc4ccc5c(c4)OCO5)CC3)ccc12 | -20.2% | –
32 | COc1ccc(-c2nn(CCC#N)cc2C(=O)Nc2ccc(C(C)=O)cc2)cc1 | 0% | –
33 | COc1ccc(-n2nnnc2C(c2cccc3ccccc23)N2CCC(n3c(=O)[nH]c4ccccc43)CC2)cc1 (stereo not given) | 19.2% | –
34 | C[C@@H]1C[C@@H]2O[C@H]2/C=C\C=C\C(=O)Cc2c(Cl)c(O)cc(O)c2C(=O)O1 | – | 11.2 µM (active)
35 | O=c1c2ccccc2nc(-c2ccc(Cl)cc2Cl)n1-c1ccncc1 | 3.25% | –
36 | O=C(Nc1ccc(Cl)cc1C(=O)c1ccccc1)c1cc(Cl)cc(Cl)c1 | -4.61% | –
37 | Cc1nc2ccccc2c(=O)n1-c1ccc(Cl)cc1Cl | – | 15.8 µM (active)
38 | CCOC(=O)c1cccc(C2=C(CNC(=O)c3ccncc3)[C@H]3CC[C@@H](C2)N3Cc2ccccc2)c1 | 16.2% | –
39 | Cc1ccc([C@H]2C[C@H](O)[C@@H](n3cc(COC(=O)c4ccccc4)nn3)CN2C(=O)C2CCCCC2)cc1 | 11.7% | –
40 | CC1CNCCN1c1ccc(Cl)cc1 (stereo not given) | -10.5% | –
41 | COc1cccc(C(c2nnnn2-c2ccc3c(c2)OCCO3)N2CCC3(CC2)C(=O)NCN3c2ccccc2)c1OC (stereo not given) | 27.4% | –
42 | O=C(CCC(=O)N1C[C@H]2C[C@@H](C1)c1cccc(=O)n1C2)NCc1ccccc1C(F)(F)F | 17.2% | –
43 | O=C(NC1CCCCC1)N1Cc2cc(N3CCCCC3)ccc2-n2nncc2C1 | 8.16% | –
44 | NC(=O)Cn1cc(C(=O)c2ccccc2F)c2ccccc21 | 15.2% | –
45 | c1ccc(CC2CCCCN2)cc1 (stereo not given) | 1.64% | –
46 | Cc1cc(C=C2C(=O)NC(=O)NC2=O)c(C)n1-c1ccncc1 | 0% | –
47 | O=C1/C(=C\c2ccc3c(c2)OCO3)N2CCC1CC2 | -14.1% | –
48 | CN(C(=O)c1cccc(NC(=O)Cc2cccc([N+](=O)[O-])c2)c1)C1CCCCC1 | -14.5% | –
49 | Cc1ccc(NC(=O)N(Cc2ccc3c(c2)OCO3)C2CCN(Cc3ccccc3)CC2)cc1F | 0.85% | –
50 | Cc1nn(-c2ccccc2)c(C)c1NC(=O)COC(=O)Cc1ccccc1 | 5.52% | –
51 | C[N+]1(C)CCOC(O)(c2ccc(-c3ccc(C4(O)C[N+](C)(C)CCO4)cc3)cc2)C1 (stereo not given) | – | 5.01 µM (active)
52 | O=C(Cc1ccc(Cl)cc1)NCCN1CCN(C(=O)Cc2ccc(Cl)cc2)CC1 | -16.1% | –
53 | O=C(C1CCN(S(=O)(=O)c2ccc(Br)s2)CC1)N1CCN(c2ccccc2)CC1 | 0% | –
54 | C[C@]12CCC3C(CC[C@H]4[C@H](O)[C@H](O)CC[C@]34C)C1CCC2=O (stereo not given in full) | 9.92% | –
55 | ClC(Cl)(Cl)c1ccccc1 | 20.2% | –
